An excerpt weighted towards active compounds, which were near 2.3% of everything screened.
M1 PAM – human CHRM1 positive allosteric modulation; hit rate 0.088% among 360,000; AID 588819; P11229; activation, % at 3 µM; CHO-K1 hM1, Fluo-8 calcium fluorescence, ACh EC20; 0% = ACh EC20, 100% = maximal ACh; in the data active = activation above about 19%, passing the limit was not always enough
Target sequence (P11229 whole entry, looked up): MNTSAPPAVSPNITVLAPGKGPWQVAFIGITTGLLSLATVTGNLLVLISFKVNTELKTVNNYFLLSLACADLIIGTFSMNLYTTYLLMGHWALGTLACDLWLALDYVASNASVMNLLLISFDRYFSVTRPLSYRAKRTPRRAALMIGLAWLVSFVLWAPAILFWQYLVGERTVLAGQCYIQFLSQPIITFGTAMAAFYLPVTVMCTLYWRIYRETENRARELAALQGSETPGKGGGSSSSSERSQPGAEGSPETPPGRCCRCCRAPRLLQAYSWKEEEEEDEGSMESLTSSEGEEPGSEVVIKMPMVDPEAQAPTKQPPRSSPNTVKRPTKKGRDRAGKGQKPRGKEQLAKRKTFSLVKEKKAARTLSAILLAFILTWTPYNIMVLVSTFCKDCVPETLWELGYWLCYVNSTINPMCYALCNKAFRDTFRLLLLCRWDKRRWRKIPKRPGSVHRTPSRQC
M1 antag – antagonists of human M1 muscarinic receptor | hit rate 1.3% among 360,000 | CHO-K1 hM1, Fluo-8 calcium fluorescence, ACh EC80 antagonist | P11229 | inhibition, % at 3 µM;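 active = percent inhibition above its own plate's cutoff, namely the mean of that plate's compound wells plus 3 SD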;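 also: peak over basal fluorescence ratio during 140 s after agonist addition; 0% = ACh EC80 plus DMSO and 100% = DMSO alone without agonist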
M1 PAM parental – counter-screen for M1 PAMs: effect in parental CHO-K1 cells; AID 602247; ATP EC20, Fluo-8 calcium fluorescence; 0% at ATP EC20, 100% at ATP max; activation, % at 3 µM; hit rate 0.02% among 360,000;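 active = activation above the run cutoff, the mean activation of all test compounds plus 3 SD, cut at about 40% in these data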;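 also: peak over basal fluorescence ratio in a 140 s read after ATP addition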
CHO-K1 Ca antag – M1 antagonist counterscreen hit in parental CHO-K1 cells; ATP-induced calcium, Fluo-8 fluorescence; AID 602250; inhibition, % at 3 µM; hit rate 0.6% among 360,000;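 active = inhibition above a per-plate cutoff, the plate's mean sample inhibition plus 3 SD, cut at about 24% in these data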;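 also: 0% = DMSO plus EC80 ATP and 100% = DMSO alone without ATP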
M1 ag parental – nonselective activator or artifact in parental CHO-K1 cells; Fluo-8 calcium fluorescence; scaled to maximal ATP response, vehicle zero; activation, % at 3 µM; hit rate 0.48% among 360,000; in the data active = activation above about 15%;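 also: untransfected CHO-K1 host cells lacking M1 receptor as counterscreen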
CHRM1 agonist – activates human CHRM1 receptor; hit rate 0.33% among 360,000; CHO-K1 hM1, Fluo-8 calcium fluorescence, agonist mode; 0% DMSO, 100% acetylcholine EC100; activation, % at 3 µM; P11229;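 active = activation above the run's mean compound activation plus 3 SD, cut at about 16% in these data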;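 also: peak over basal fluorescence ratio within a 140 s kinetic read after compound addition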
* marks the source's active call; other numbers are inactive results.

`COc1cc([N+](=O)[O-])ccc1N=Nc1c(N)[nH]n(-c2ccccc2)c1=O` gave M1 PAM 13.6, M1 antag -10.2, M1 PAM parental 21.9, CHO-K1 Ca antag 1.4, M1 ag parental 17.0* and CHRM1 agonist -8.5.
Screening Cc1ccc(S(=O)(=O)N2CCN(C(=O)COC(=O)c3ccc(C(C)(C)C)cc3)CC2)c(C)c1 returned M1 PAM 7.8, M1 antag -2.7, M1 PAM parental -20.2, CHO-K1 Ca antag 9.0, M1 ag parental 0.0 and CHRM1 agonist -2.5.
Screening O=C(CSc1nnc(COc2ccccc2F)n1-c1ccccc1)NC1CCS(=O)(=O)C1 (centres undefined) returned M1 PAM -7.4, M1 antag 1.9, M1 PAM parental -12.9, CHO-K1 Ca antag 27.7*, M1 ag parental -0.4 and CHRM1 agonist -5.0.
CN1C(=O)/C(=C/c2ccc(OCc3ccc(F)cc3)cc2)N(C)C1=S was read as M1 PAM 6.9, M1 antag -12.6, M1 PAM parental 19.1, CHO-K1 Ca antag -11.7, M1 ag parental 0.9 and CHRM1 agonist -2.5.
CCCC(C)NC(=O)CN1C(=O)NC2(CCc3ccccc32)C1=O (centres undefined) was read as M1 PAM 5.7, M1 antag -9.1, M1 PAM parental 4.4, CHO-K1 Ca antag -11.8, M1 ag parental 2.2 and CHRM1 agonist -1.1.
`COc1ccc(-c2cc(-c3ccccc3O)[nH]n2)cc1OC` gave M1 PAM -8.3, M1 antag 31.3*, M1 PAM parental -8.7, CHO-K1 Ca antag 25.1*, M1 ag parental 0.0 and CHRM1 agonist -3.5.
For Cc1cccc(C(=O)OCC(=O)NCCN2C(=O)CSC2=O)c1[N+](=O)[O-] the results were M1 PAM 3.4, M1 antag -3.9, M1 PAM parental 4.5, CHO-K1 Ca antag -15.6, M1 ag parental 0.3 and CHRM1 agonist -2.5.
Screening O=[N+]([O-])c1ccc(NN=C2CC3CCC2C3)c([N+](=O)[O-])c1 (centres undefined) returned M1 PAM -22.5, M1 antag 38.6*, M1 PAM parental 1.6, CHO-K1 Ca antag 13.0, M1 ag parental 8.1 and CHRM1 agonist -5.9.
Cc1ccccc1OCc1n(CC(=O)OC2CC(C)CCC2C(C)C)c2ccccc2[n+]1C (centres undefined) was read as M1 PAM -32.7, M1 antag 44.4*, M1 PAM parental 4.0, CHO-K1 Ca antag 9.9, M1 ag parental 1.3 and CHRM1 agonist -12.5.
Screening CCCCOc1ccccc1C(=O)NNC(=S)NC(=O)c1ccccc1[N+](=O)[O-] returned M1 PAM -2.0, M1 antag -7.1, M1 PAM parental -2.9, CHO-K1 Ca antag 1.1, M1 ag parental 13.5 and CHRM1 agonist 19.0*.
For CC(C)Cn1c(N)c(C(=O)COC(=O)/C=C/c2ccccc2)c(=O)n(C)c1=O the results were M1 PAM -11.1, M1 antag 29.9*, M1 PAM parental -0.9, CHO-K1 Ca antag 28.5*, M1 ag parental 13.6 and CHRM1 agonist 1.3.
For Nc1c(N(CCC2=CCCCC2)C(=O)Cc2ccc(F)cc2)c(=O)[nH]c(=O)n1Cc1ccccc1 the results were M1 PAM -3.7, M1 antag 10.5, M1 PAM parental 6.7, CHO-K1 Ca antag -3.8, M1 ag parental 6.5 and CHRM1 agonist 18.6*.
For COCCNC(=O)c1ccc(N2CC3CC(C2)c2cccc(=O)n2C3)c(NC(=O)c2c(F)cccc2F)c1 (centres undefined) the results were M1 PAM 12.4, M1 antag 1.7, M1 PAM parental 16.4, CHO-K1 Ca antag -12.3, M1 ag parental -0.3 and CHRM1 agonist 14.8.
`Cc1ccc(CC(=O)Nc2ccncc2)cc1` gave M1 PAM -12.7, M1 antag 14.2, M1 PAM parental -10.2, CHO-K1 Ca antag 36.1*, M1 ag parental 5.7 and CHRM1 agonist 1.9.
CCCCOc1ccc(Br)cc1CSC(=N)N was read as M1 PAM -18.1, M1 antag 26.3*, M1 PAM parental -14.8, CHO-K1 Ca antag 33.6*, M1 ag parental 6.8 and CHRM1 agonist -1.2.
For Cn1nc(C(=O)NC2CCCCC2)c2c1-c1ccccc1S(=O)(=O)C2 the results were M1 PAM 8.7, M1 antag -8.9, M1 PAM parental 18.8, CHO-K1 Ca antag -9.5, M1 ag parental 1.5 and CHRM1 agonist -2.6.
`Cc1ccc(C2CC(=O)c3cnc(N4CCN(c5ccccc5)CC4)nc3C2)cc1` (centres undefined) gave M1 PAM 5.8, M1 antag 0.2, M1 PAM parental 18.3, CHO-K1 Ca antag -3.1, M1 ag parental 2.3 and CHRM1 agonist -4.6.
Screening COc1cccc(/C=N/Nc2snc(SC)c2C#N)c1O returned M1 PAM -10.4, M1 antag 9.3, M1 PAM parental 4.3, CHO-K1 Ca antag 16.2, M1 ag parental 16.9* and CHRM1 agonist 9.9.
CC12CCC(=O)C=C1CCC1C2C(O)CC2(C)C(c3csc(N)n3)CCC12 (centres undefined) was read as M1 PAM -29.4, M1 antag 41.5*, M1 PAM parental 1.6, CHO-K1 Ca antag 1.4, M1 ag parental 1.1 and CHRM1 agonist -3.9.
`Cn1c(=O)[nH]c(=O)c2c1nc(SCC(=O)O)n2CCOc1ccccc1` gave M1 PAM -26.0, M1 antag 54.7*, M1 PAM parental -1.4, CHO-K1 Ca antag -5.9, M1 ag parental 1.8 and CHRM1 agonist -8.8.
CCSc1nsc(NC(=O)Nc2ccccc2F)n1 was read as M1 PAM -11.6, M1 antag 21.9, M1 PAM parental -6.7, CHO-K1 Ca antag 6.1, M1 ag parental 13.8 and CHRM1 agonist 3.6.
O=C1Nc2ccccc2C(=O)N2[C@H](c3ccccc3)[C@@H]3C(=O)N(Cc4ccccc4)C(=O)[C@@H]3[C@H]12 was read as M1 PAM 9.3, M1 antag -7.8, M1 PAM parental -13.2, CHO-K1 Ca antag -1.3, M1 ag parental 0.5 and CHRM1 agonist 23.3*.
`Cc1cc(O)c(C(=O)/C=C/c2ccccc2O)c(=O)o1` gave M1 PAM 9.0, M1 antag -14.7, M1 PAM parental 9.4, CHO-K1 Ca antag 24.0*, M1 ag parental 3.4 and CHRM1 agonist -1.2.
`CC(SCc1ccccc1)C(=O)Nc1ccc(F)cc1` (centres undefined) gave M1 PAM 3.6, M1 antag 0.8, M1 PAM parental 15.0, CHO-K1 Ca antag -12.6, M1 ag parental 0.6 and CHRM1 agonist -3.9.
O=c1[nH]c2ccc(S(=O)(=O)N3CCC(Cc4ccccc4)CC3)cc2o1 was read as M1 PAM -11.4, M1 antag 25.8, M1 PAM parental -6.9, CHO-K1 Ca antag 23.9*, M1 ag parental 0.8 and CHRM1 agonist -4.5.
CCOCCn1ccc2c(OCC(=O)Nc3ccccc3OC)cccc2c1=O was read as M1 PAM -13.9, M1 antag 30.2*, M1 PAM parental -28.1, CHO-K1 Ca antag 12.0, M1 ag parental 4.0 and CHRM1 agonist -3.2.
